Measurements published in PubChem BioAssay (EPA / NIEHS).
“And” between values parts separate entries of the source, which are not always exact repeats. Equal entries are not always repeated. Results filed as inconclusive are left out. Some compounds were tested as several samples or in several runs, with calls that do not always agree. The source made the active and inactive calls. Rule for the calls: active = hit-call score of the fitted dose curve at least 0.9, where 1 is the maximum; inconclusive = response in the unintended direction; inactive = score below 0.9.

target: Estrogen receptor (Homo sapiens) (UniProt P03372); assay: OT_ER_ERaERa_0480: Odyssey Thera (OT) 8-hour HEK293T Protein-Complementation Assay for Estrogen Receptor-alpha/-alpha Homodimer (AID 2283351);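 note: rise in fluorescence from reassembled reporter fragments on ERα LBD homodimer in nucleus or whole cell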
Sequence (P03372 whole entry, looked up, the tested form may be a part): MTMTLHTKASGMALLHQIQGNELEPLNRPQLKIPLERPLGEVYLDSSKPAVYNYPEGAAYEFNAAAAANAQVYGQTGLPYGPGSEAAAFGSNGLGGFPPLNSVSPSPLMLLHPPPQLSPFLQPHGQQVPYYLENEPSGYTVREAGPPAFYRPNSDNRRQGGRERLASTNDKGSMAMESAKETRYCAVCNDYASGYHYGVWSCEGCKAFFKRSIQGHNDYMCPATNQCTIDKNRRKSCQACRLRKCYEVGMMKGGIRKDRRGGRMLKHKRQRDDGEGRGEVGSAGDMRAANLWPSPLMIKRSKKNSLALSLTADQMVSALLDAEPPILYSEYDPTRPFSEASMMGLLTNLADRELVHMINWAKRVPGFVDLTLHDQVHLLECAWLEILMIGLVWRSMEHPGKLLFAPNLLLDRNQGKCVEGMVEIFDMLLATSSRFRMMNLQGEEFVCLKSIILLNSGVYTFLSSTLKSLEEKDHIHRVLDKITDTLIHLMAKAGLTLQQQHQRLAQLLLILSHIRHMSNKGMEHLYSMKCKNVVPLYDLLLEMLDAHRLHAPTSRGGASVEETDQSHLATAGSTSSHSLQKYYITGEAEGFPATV
Procedure: OT_ER_ERaERa_0480 is a cell-based assay that uses HEK293T, a human kidney cell line, with measurements taken at 8 hours after chemical dosing in a 384-well plate.OT_ER_ERaERa_0480 is one of one assay component(s) measured or calculated from the OT_ER_ERaERa_0480 assay. It is designed to make measurements of protein fragment complementation, a form of binding reporter, as detected with fluorescence intensity signals by Protein-fragment Complementation technology.Data from the assay component OT_ER_ERaERa_0480 was analyzed into 1 assay endpoint. This assay endpoint, OT_ER_ERaERa_0480, was analyzed in the positive analysis fitting direction relative to DMSO as the negative control and baseline of activity. Using a type of binding reporter, measures of receptor for gain-of-signal activity can be used to understand the binding at the pathway-level as they relate to the gene ESR1. Furthermore, this assay endpoint can be referred to as a primary readout, because the performed assay has only produced 1 assay endpoint. To generalize the intended target to other relatable targets, this assay endpoint is annotated to the nuclear receptor intended target family, where the subfamily is steroidal.
Protein-fragment complementation assay, or PCA, is a method for the identification and quantification of protein-protein interactions. In the PCA, the proteins of interest ("bait" and "prey") are each covalently linked to fragments of a third protein (e.g. DHFR, which acts as a "reporter"). Interaction between the bait and the prey proteins brings the fragments of the reporter protein in close proximity to allow them to form a functional reporter protein whose activity can be measured. The OT ER alpha / ER alpha assay is a homodimer PCA of the ligand binding domain (amino acids 310-547) of human ER alpha stably expressed in HEK293T cells. […] Fluorescent signal in the basal state of the assay is very low and is primarily punctuate and cytoplasmic. Modulation of this assay is quantified as an increase in mean fluorescence intensity in the nucleus (for agonists) or in the nucleus and cytoplasm (antagonists) relative to vehicle controls, and can be quantified on a high content imaging device or a laser scanning cytometer. The latter instrument is favored for this assay because of the rapid mode of data acquisition, the ability to acquire data from the entire cell population in a well (as opposed to a fraction of the well on the high content devices) and the larger dynamic range typically achieved with this instrument. To assess sensitivity of the ER alpha/ER alpha LBD assay to ligand, cells were treated with the ER agonist 17 beta-estradiol (E2) in 10-point concentration- response format for 8 hours and monitored response on a laser scanning plate cytometer (Acumen eX3; TTP Lab Tech).

Q: For `CCCN(CCC)c1c([N+](=O)[O-])cc(C(F)(F)F)c(N)c1[N+](=O)[O-]`, which outcome is on record?
A: inactive

Q: With `CCCOC(=O)c1ccc(C(=O)OCCC)nc1` as the compound, how does the outcome read?
A: inactive

Q: For `Cc1nn(C)c(Oc2ccccc2)c1C=NOCc1ccc(C(=O)OC(C)(C)C)cc1`, which outcome is on record?
A: inactive

Q: How did the outcome turn out when `COc1c(Cl)ccc(Cl)c1C(=O)O` was run?
A: inactive

Q: With `CC(=O)S[C@@H]1CC2=CC(=O)CC[C@]2(C)[C@H]2CC[C@@]3(C)[C@@H](CC[C@@]34CCC(=O)O4)[C@H]12` as the compound, how does the outcome read?
A: inactive

Q: Which outcome does the source give for `O=C(Nc1ccc([N+](=O)[O-])cc1Cl)c1cc(Cl)ccc1O` here?
A: inactive

Q: `CCN(CC)C(=O)c1cccc(C)c1` was tested. Which outcome did it give?
A: inactive

Q: With `COCCO` as the compound, how does the outcome read?
A: inactive

Q: How did the AC50 turn out when `O=C(c1ccc(O)cc1O)c1ccc(O)cc1O` was run?
A: 6.81 µM (active) and 6.26 µM (active) and 6.64 µM (active)

Q: Which AC50 does the source give for `O=C(c1ccccc1)C1CCCCC1` here?
A: 56.4 µM (active) and 39.5 µM (active)

Q: What about the outcome of the same compound?
A: inactive

Q: `CCCCOC(=O)C(C)Oc1ccc(Oc2ccc(C(F)(F)F)cn2)cc1` (centres undefined) was tested. Which outcome did it give?
A: inactive

Q: What does the source list for `CCOC(=O)c1ccc(O)cc1`?
A: AC50: 59.9 µM (active) and 41.1 µM (active) and 59.6 µM (active); outcome: inactive

Q: With `O=C(O)c1ccccc1` as the compound, how does the outcome read?
A: inactive

Q: `CN(C)C(=O)Nc1ccc(Cl)c(Cl)c1` was tested. Which outcome did it give?
A: inactive

Q: Which AC50 does the source give for `CCN(Cc1c(F)cccc1Cl)c1c([N+](=O)[O-])cc(C(F)(F)F)cc1[N+](=O)[O-]` here?
A: 9.68 µM (active)

Q: `CCCCCOC(=O)COc1cc(N2C(=O)C3=C(CCCC3)C2=O)c(F)cc1Cl` was tested. Which outcome did it give?
A: inactive

Q: `CC(C)(c1ccc(O)cc1)c1ccc(O)cc1` was tested. Which outcome did it give?
A: inactive

Q: Which outcome does the source give for `CC1(C)C(C=C(Cl)Cl)C1C(=O)OCc1cccc(Oc2ccccc2)c1` (centres undefined) here?
A: inactive

Q: With `CCCCC(CC)CN1C(=O)C2C3C=CC(C3)C2C1=O` (centres undefined) as the compound, how does the outcome read?
A: inactive

Q: With `CCCCOC(=O)[C@@H](C)Oc1ccc(Oc2ccc(C(F)(F)F)cn2)cc1` as the compound, how does the outcome read?
A: inactive

Q: How did the outcome turn out when `CCSC(=O)N(CC(C)C)CC(C)C` was run?
A: inactive

Q: `CSC(=O)c1cccc2nnsc12` was tested. Which outcome did it give?
A: inactive

Q: With `CCCN(CCC)C(=O)SCC` as the compound, how does the outcome read?
A: inactive

Q: For `COC(=O)c1ccccc1C(=O)O`, which outcome is on record?
A: inactive

Q: With `CCOC(=O)C(C)Oc1ccc(Oc2cnc3cc(Cl)ccc3n2)cc1` (centres undefined) as the compound, how does the outcome read?
A: inactive

Q: Which outcome does the source give for `CCOC(=O)COc1cc(-n2ncc(C(F)(F)F)c(C)c2=O)c(F)cc1Cl` here?
A: inactive

Q: Which outcome does the source give for `C[C@]12C[C@H](O)[C@H]3[C@@H](CCC4=CC(=O)CC[C@@]43C)[C@@H]1CC[C@@H]2C(=O)CO` here?
A: inactive

Q: For `c1ccc2[nH]c(-c3cscn3)nc2c1`, which outcome is on record?
A: inactive

Q: For `N[C@@H](Cc1cc(I)c(Oc2ccc(O)c(I)c2)c(I)c1)C(=O)O`, which outcome is on record?
A: inactive

Q: How did the outcome turn out when `CC(=O)[C@H]1CC[C@H]2[C@@H]3CCC4=CC(=O)CC[C@]4(C)[C@H]3CC[C@]12C` was run?
A: inactive

Q: For `C#C[C@]1(O)CC[C@H]2[C@@H]3CCC4=CC(=O)CC[C@@H]4[C@H]3CC[C@@]21CC`, which outcome is on record?
A: inactive

Q: With `N#CSCSc1nc2ccccc2s1` as the compound, how does the outcome read?
A: inactive
